# Screening data (PubChem)
# Pf Dd2 growth: qHTS Primary assay for Inhibitors of Plasmodium falciparum Dd2 growth in vitro | Potency, µM (top dose mostly 28.9 µM), inactives show at the top dose activity, negative = inhibition, usual class: inhibitors | P. falciparum Dd2 growth, SYBR Green, 72 h | hit rate 4.3% among 120,000 | AID 1347417, 2020; active = well fitted inhibition curve with a large enough effect;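 also: plate controls were DMSO vehicle for no effect and reference drug for full effect; nearly all actives have a fitted effect of over 65% in size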
#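 Readout: SYBR Green fluorescence, 485 nm excitation, 535 nm emission, after ~16 h lysis at 37C. Before that, Dd2-infected red cells (2.5% hematocrit) grew 72 h with compound, 29 uM top final concentration.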
# Starred values were filed as active, the others as inactive; i = inactive; [ ] = another dose, or the depositor's remark. Only a selection was taken, and hits are over-represented in it overall. Potency is read from the fitted curve at half-maximal effect.
SMILES,Pf Dd2 growth
CC(C)c1ccc(-c2noc(SCC(=O)N3CCCCC3C)n2)cc1 (configuration not stated),2.24µM*
CC(C)c1ccccc1NC(=O)CN1C(=O)NC2(CCOCC2)C1=O,8.0%
CCCN1C(=O)C(CC(=O)N2CCOCC2)Sc2ncccc21 (configuration not stated),4.6%
COc1cccc(CNC(=O)COc2ccc(NC(=O)C3CC3)cn2)c1,52.0%
Fc1ccc(-c2cc(CC3(NCc4ccco4)COC3)no2)cc1,13.3%[44.1 µM]
CN(C)c1ccc(CN2CCC3(CC2)C(=NC2CCCCC2)NC(=O)N3c2cccnc2)cc1,6.5%
COc1ccc(CC(=O)NC2CCN(c3cc(-c4ccc(F)cc4)[nH]n3)CC2)cc1OC,i
COc1ccc(OC2CN(Cc3ccccc3)C2)cc1,20.9%[44.1 µM]
CCOC(=O)c1c(NC(=O)COc2ccc(CC)cc2)sc2c1CCCC2,6.6%
CCN1CCN(Cc2c(O)ccc3c(=O)c(Oc4ccccc4Cl)c(C(F)(F)F)oc23)CC1,0.251µM*
O=C1NCCC[C@@H]1NC(=O)[C@H]1CN(C(=O)NC2CCCCC2)CCN1C(=O)c1cncnc1,12.1%
Cc1noc(C)c1C(=O)N1CCN(c2ccc(Cl)nn2)C(=O)C1,34.1%
COc1ccc(-n2cc(CN3CCN(C)C(C)C3)c(-c3cccc(F)c3)n2)cc1 (configuration not stated),-14.2%
Cc1ccc(NC(=O)Cn2cccc2-c2nc(-c3ccccc3)no2)cc1,89.7%
COc1cc(OC)c(NC(=O)c2ccc3c(Cl)c4c(nc3c2)CCCC4)cc1Cl,13.7%
Cc1ccccc1Nc1c(-c2c[nH]c3ccccc23)nc2cccc(C)n12,19.8%
CN(CC(O)COc1cccc(CNCCc2ccc(F)cc2)c1)C1CCCCC1 (configuration not stated),3.98µM*
O=C1NC(=NC2CCCCC2)C2(CCN(Cc3ccccc3)C2)N1c1cc(F)cc(F)c1 (configuration not stated),1.78µM*
COc1cccc(CNC(=O)CCC2CCN(C(=O)c3ccccc3)CC2)c1,-12.1%
O=C(Nc1ccc(Br)cc1)c1ccc(Br)c(S(=O)(=O)N2CCCCC2)c1,-6.1%
Cc1cccc(NC(=O)CSc2ccc(-c3sc(-c4ccccc4)nc3C)nn2)c1C,i
CCOc1ccc(NC(=O)CC2C(=O)N(c3ccc(OC)cc3)C(=O)N2C2CCCCC2)cc1 (configuration not stated),9.1%
C[C@@H]1C(=O)O[C@H]2[C@H]1CC[C@@]1(C)Cc3sc(NS(=O)(=O)c4ccc(F)cc4)nc3[C@@H](C)[C@H]21,i
COc1ccc(-c2cc(N3CCN(C(=O)c4cc5ccccc5[nH]4)CC3)n[nH]2)cc1,-16.9%
O=C(Nc1ccc2c(N3CCCC3)ncnc2c1)c1ccc(Cl)cc1,2.82µM*
SMILES,Pf Dd2 growth
Cc1cccc(OCc2ccc(-c3nc(C#N)c(N4CCN(c5ccccc5)CC4)o3)o2)c1,10µM*
CCOC(=O)c1c(C)oc2nc(C)nc(NC(C)c3ccccc3)c12 (configuration not stated),10µM*
Cc1ccc(C(=O)N2CCN(C(=O)c3nnn4c3COC(c3ccc(Cl)cc3)C4)CC2)c(C)c1 (configuration not stated),-1.8%
CCn1c(CN(C)C)nnc1C1CCN(C(=O)c2ccn(C(F)F)n2)CC1,10.5%
Cc1cc(Cn2cc3c4c(cccc42)[C@H](CC(C)C)N[C@H](C(=O)NCc2nccs2)C3)no1,-7.1%
CCn1ccc(C(=O)N2CCc3nnc([C@@H]4C[C@@H](O)CN4C)n3CC2)n1,3.3%
CCc1ccc(-n2c(=O)c3cccnc3n2CC(=O)NCc2ccc(F)cc2)cc1,-20.8%
O=C(Cn1c(=O)n(Cc2ccc(C(=O)NCc3ccc4c(c3)OCO4)cc2)c(=O)c2ccccc21)Nc1ccccc1F,i
CN(c1ccccc1)c1cc(=O)c2ccnc(N3CCOCC3)c2o1,-10.6%[44.1 µM]
O=C([C@@H]1C[C@H](F)CN1C(=O)NCc1ccccc1)N1CCCCC1,9.1%
CCOCCN1C(=O)COC[C@@H]1[C@H](O)c1ccc(NC(=O)c2ccco2)cc1,-15.4%[44.1 µM]
COc1ccc(-c2nc3c(c(-c4ccccc4)n2)CN(C(=O)c2ccccc2Cl)CC3)cc1,10µM*
